Experimental findings from publication PMC8222333, “AsCas12a ultra nuclease facilitates the rapid generation of therapeutic cell medicines” are described below.

First the molecules themselves.
B1: TTTT (dsDNA)
DNA 1: GCTATCTAGTGCTCAGTACGCACTGTTTTAGGAAACTTCTGGCAGGACCAGGTCATGAGATCGGAAGAGCACACGTCTGAACTCCAGTCA
DNA 2: TGACTGGAGTTCAGACGTGTGCTCTTCCGATCTCATGACCTGGTCCTGCCAGAAGTTTCCTAAAACAGTGCGTACTGAGCACTAGATAGC
RNA: AAUUUCUACUCUUGUAGAUAGGAAACUUCUGGCAGGACC
B2: AATC (dsDNA)
DNA 1: GCTATCTAGTGCTCAGTACGCACTGAATCAGGAAACTTCTGGCAGGACCAGGTCATGAGATCGGAAGAGCACACGTCTGAACTCCAGTCA
DNA 2: TGACTGGAGTTCAGACGTGTGCTCTTCCGATCTCATGACCTGGTCCTGCCAGAAGTTTCCTGATTCAGTGCGTACTGAGCACTAGATAGC
RNA: AAUUUCUACUCUUGUAGAUAGGAAACUUCUGGCAGGACC
B3: ATTC (dsDNA)
DNA 1: GCTATCTAGTGCTCAGTACGCACTGATTCAGGAAACTTCTGGCAGGACCAGGTCATGAGATCGGAAGAGCACACGTCTGAACTCCAGTCA
DNA 2: TGACTGGAGTTCAGACGTGTGCTCTTCCGATCTCATGACCTGGTCCTGCCAGAAGTTTCCTGAATCAGTGCGTACTGAGCACTAGATAGC
RNA: AAUUUCUACUCUUGUAGAUAGGAAACUUCUGGCAGGACC
B4: ATTG (dsDNA)
DNA 1: GCTATCTAGTGCTCAGTACGCACTGATTGAGGAAACTTCTGGCAGGACCAGGTCATGAGATCGGAAGAGCACACGTCTGAACTCCAGTCA
DNA 2: TGACTGGAGTTCAGACGTGTGCTCTTCCGATCTCATGACCTGGTCCTGCCAGAAGTTTCCTCAATCAGTGCGTACTGAGCACTAGATAGC
RNA: AAUUUCUACUCUUGUAGAUAGGAAACUUCUGGCAGGACC
B5: ATTA (dsDNA)
DNA 1: GCTATCTAGTGCTCAGTACGCACTGATTAAGGAAACTTCTGGCAGGACCAGGTCATGAGATCGGAAGAGCACACGTCTGAACTCCAGTCA
DNA 2: TGACTGGAGTTCAGACGTGTGCTCTTCCGATCTCATGACCTGGTCCTGCCAGAAGTTTCCTTAATCAGTGCGTACTGAGCACTAGATAGC
RNA: AAUUUCUACUCUUGUAGAUAGGAAACUUCUGGCAGGACC
B6: ATTT (dsDNA)
DNA 1: GCTATCTAGTGCTCAGTACGCACTGATTTAGGAAACTTCTGGCAGGACCAGGTCATGAGATCGGAAGAGCACACGTCTGAACTCCAGTCA
DNA 2: TGACTGGAGTTCAGACGTGTGCTCTTCCGATCTCATGACCTGGTCCTGCCAGAAGTTTCCTAAATCAGTGCGTACTGAGCACTAGATAGC
RNA: AAUUUCUACUCUUGUAGAUAGGAAACUUCUGGCAGGACC
B7: AATA (dsDNA)
DNA 1: GCTATCTAGTGCTCAGTACGCACTGAATAAGGAAACTTCTGGCAGGACCAGGTCATGAGATCGGAAGAGCACACGTCTGAACTCCAGTCA
DNA 2: TGACTGGAGTTCAGACGTGTGCTCTTCCGATCTCATGACCTGGTCCTGCCAGAAGTTTCCTTATTCAGTGCGTACTGAGCACTAGATAGC
RNA: AAUUUCUACUCUUGUAGAUAGGAAACUUCUGGCAGGACC

The target of one test is dAsCas12a WT (Acidaminococcus sp., UniProt U2UMQ6 1-1307, D908A;E993A;D1235A). The experiment in a line: Spec-seq (native PAGE EMSA with sequencing of bound and unbound); 25 mM Tris-HCl pH 7.4, 150 mM KCl, 5 mM MgCl2, 10% glycerol, 1 mM DTT, 40 ng/uL salmon sperm DNA; 400 nM Cas12a, 480 nM crRNA, 50 nM library, 37 C 1 h; native P; high values mean tight binding.
Conditions: not given
B1 gave a binding signal of -5.51 lnKA.
Molecule B3 yielded a binding signal of -6.67 lnKA.
B4 displayed a binding signal of -7.65 lnKA.
Consider B5, for which the binding signal was -6.74 lnKA.
Molecule B6 displayed a binding signal of -8.27 lnKA.

A further test deals with dAsCas12a Ultra (Acidaminococcus sp., UniProt U2UMQ6 1-1307, M537R;F870L;D908A;E993A;D1235A). The experiment in a line: Spec-seq (native PAGE EMSA with sequencing of bound and unbound); 25 mM Tris-HCl pH 7.4, 150 mM KCl, 5 mM MgCl2, 10% glycerol, 1 mM DTT, 40 ng/uL salmon sperm DNA; 400 nM Cas12a, 480 nM crRNA, 50 nM library, 37 C 1 h; native PAGE at room temperature; high values mean tight binding. Conditions: protein: recombinant. A general note: A gel shift assay detects complexes by their altered migration in electrophoresis.
Turning to B1, the binding signal is -3.17 lnKA.
With B2, the binding signal was -8.65 lnKA.
For the molecule B3, the binding signal is -4.57 lnKA.
Regarding B4, the binding signal was -5.43 lnKA.
On to B5, for which the binding signal was -4.56 lnKA.
On to B6, for which the binding signal is -7.31 lnKA.
Still for that read-out and setting: the figure for B7 is -8.32 lnKA.

For another test, the target named is dAsCas12a E174R (Acidaminococcus sp., UniProt U2UMQ6 1-1307, E174R;D908A;E993A;D1235A). The description is as above. Conditions: protein: recombinant.
Take B1: the binding signal is -2.29 lnKA.
For B2, the binding signal was -8.08 lnKA.
B3: the binding signal was -3.93 lnKA.
On the same count and under the same terms, next, B4: -4.83 lnKA; B5: -2.6 lnKA; B6: -6.8 lnKA.
In the case of B7, the binding signal is -7.04 lnKA.

The target in another test is dAsCas12a S542R (Acidaminococcus sp., UniProt U2UMQ6 1-1307, S542R;D908A;E993A;D1235A). The test is described as above. Particulars: protein: recombinant.
B1: the binding signal was -2.76 lnKA.
On to B2, for which the binding signal was -8.19 lnKA.
For the molecule B3, the binding signal was -4.41 lnKA.
For B4, the binding signal was -4.9 lnKA.
With B5, the binding signal is -4.16 lnKA.
The same measure, in the same setting: next, B6: -7.13 lnKA.
For B7, the binding signal was -8.13 lnKA.

The target of the next test is dAsCas12a K548R (Acidaminococcus sp., UniProt U2UMQ6 1-1307, K548R;D908A;E993A;D1235A). The test is described as above. Conditions: protein: recombinant.
For the molecule B1, the binding signal is -4.73 lnKA.
In the case of B2, the binding signal is -8.64 lnKA.
The same measure, in the same setting: the figure for B3 is -5.19 lnKA; for B4 it is -6.23 lnKA; for B5 it is -5.45 lnKA.
As for B6, the binding signal was -8.23 lnKA.

For another test, the target named is d-enCas12a (Acidaminococcus sp., UniProt U2UMQ6 1-1307, E174R;S542R;K548R;D908A;E993A;D1235A). Described as above. Particulars: protein: recombinant.
Turning to B1, the binding signal is -0.44 lnKA.
Take B2: the binding signal is -2.56 lnKA.
For the molecule B3, the binding signal was -0.519 lnKA.
With B4, the binding signal is -1.2 lnKA.
For the molecule B5, the binding signal is -0.456 lnKA.
Consider B6, for which the binding signal was -2.42 lnKA.
Regarding B7, the binding signal was -2.24 lnKA.

A further test deals with d-enCas12a-Ultra (Acidaminococcus sp., UniProt U2UMQ6 1-1307, E174R;S542R;K548R;M537R;F870L;D908A;E993A;D1235A). Described as above. Particulars: protein: recombinant.
For the molecule B1, the binding signal was -0.171 lnKA.
For B2, the binding signal is -0.883 lnKA.
Consider B3, for which the binding signal is -0.186 lnKA.
For the molecule B4, the binding signal was -0.339 lnKA.
B5: the binding signal is -0.172 lnKA.
For the molecule B6, the binding signal is -0.548 lnKA.
Same read-out and setting: the figure for B7 is -0.762 lnKA.
